Assay results taken from PubChem BioAssay AID1233 (SRMLSC, 2008).
Results with a measured potency or affinity are listed apart. Calls of active or inactive are those of the source.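 The calls were made as follows: active = a dose-response curve fit returns a half-maximal inhibitory concentration, extrapolated values included; inactive = the fit returns no such concentration.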

target: HMG-CoA reductase [Enterococcus faecalis] (UniProt Q9FD70); test: class II HMG-CoA reductase inhibition potency – biochemical, Enterococcus faecalis, confirmation (AID 1233);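 also: 0% = full reaction carrier wells and 100% = background wells lacking mevalonate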; conditions: purified E. faecalis HMGR, NADPH absorbance 340 nm kinetics; series mostly up to 100 µM; inhibition: at the top concentration

inhibition, inactive:
COc1cccc(C2NC(=O)NC(O)(C(F)(F)F)C2C(=O)c2cccnc2)c1OC (configuration not stated) -8.84%
O=C(CCc1ccccc1)Nc1ncc2c(n1)CCCC2=O -1.28%
COc1ccc(/C=C(/C#N)S(=O)(=O)c2ccc(C)cc2)cc1 -60.1%
O=C(CCS(=O)(=O)c1cccc2nonc12)Nc1cccc2c1CCCC2 -2.96%
O=C(Cc1ccccc1)Nc1ccccc1CO -3.78%
Cc1cc(C)cc(-n2c3nc4ccccc4nc3c3c(=O)n(Cc4ccco4)cnc32)c1 -7.6%
CN(C1CCCC1)C1CCN(C(=O)CNC(=O)/C=C/c2ccccc2)CC1 -3.48%
Cc1ccc(NC2=C(N3CCOCC3)C(=O)c3ccccc3C2=O)cc1 -1.54%
CN(C(=O)CCN1C(=O)C(C)(C)Nc2ccccc21)c1ccccc1 -11.7%
CC(C)[C@H](NC(N)=O)C(=O)Nc1cccc(S(=O)(=O)N2CCOCC2)c1 2.1%
COc1ccc(-c2nc(CN3CCCCC3c3cccnc3)c(C)o2)c(F)c1 (configuration not stated) -8.15%
COc1ccc(-c2nnc(SC(C)C(=O)Nc3ccc4c(c3)OCCO4)o2)cc1 (configuration not stated) -2.47%
Nc1c(C(=O)c2ccccc2)sc2c1c(=O)[nH]c(=O)n2-c1ccccc1 -2.21%
C=CCn1cnc2c(c1=O)c1nc3ccccc3nc1n2/N=C/c1cc(OC)c(OC)c(OC)c1 -0.47%
COc1ccc2c(C)cc(=S)[nH]c2c1 -1.14%
COCc1c(C(=O)Nc2nc(C)cs2)oc2ccccc12 -0.65%
COCCOC(=O)c1c(NC(=O)CN2CCOCC2)sc(C(N)=O)c1C -6.21%
CC(=O)Nc1cccc(NC(=O)CSc2ccc(-c3cccnc3)nn2)c1 -0.43%
Cc1ccccc1Nc1nc(N)nc(CN2CCN(Cc3ccc4c(c3)OCO4)CC2)n1 -8.07%
CN(C)S(=O)(=O)c1cccc(NC(=O)Cn2cc(C(F)(F)F)cc(Cl)c2=O)c1 -11.3%
COc1ccc(/C=N/Nc2nccnc2Cl)c(OC)c1 -15.9%
O=C(O)c1cc(CN2CCOCC2)oc1-c1ccccc1 -1.88%
Cc1nnc(SCc2c(Cl)cccc2Cl)n(N)c1=O -3.37%
COc1cccc(C(=O)CN2C3=NCCCN3c3ccccc32)c1 -4.22%
COc1ccc(N2C(=O)C3C4C=CC(C5CC45)C3C2=O)c([N+](=O)[O-])c1 (configuration not stated) -1.92%
CC(Sc1nnc(-c2ccccc2)c(-c2ccccc2)n1)C(=O)Nc1ncc(Cl)cc1Cl (configuration not stated) 2.62%
CCCCOC(=O)NCN1C(=O)C2C3C=CC(C3)C2C1=O (configuration not stated) 0.54%
O=C(N/N=C/c1ccc(OC(F)F)cc1OC(F)F)c1cccc(S(=O)(=O)N2CCOCC2)c1 -0.17%
COc1ccc(S(=O)(=O)N2CC=C(C(=O)Nc3ccc(NC(C)=O)cc3)CC2)cc1 -6.83%
CCOCC(=O)OCC(=O)Nc1cc(OC)c([N+](=O)[O-])cc1C -10.1%
COc1cc(OC)cc(C(=O)N[C@H](C(=O)OCn2nnc3ccccc3c2=O)C(C)C)c1 11.6%
Cc1nc(SCC(=O)N2CC(=O)Nc3ccccc32)c2c(C)c(C)sc2n1 -5.79%
NC(=O)CSc1nnc(-c2ccc([N+](=O)[O-])cc2)o1 -0.33%
CCC1(CC)C(=O)NN(c2ccccc2)C1=O -1.66%
C[C@H]1[C@H](C)CC[C@]2(C(=O)O)CC[C@]3(C)C(=CC[C@@H]4[C@@]5(C)C[C@@H](O)[C@H](O)C(C)(C)[C@@H]5CC[C@]43C)[C@H]12 -8.57%
Cc1ccc(CN(C)CC(=O)Nc2ccc3c(c2)CCC3)cc1 -4.12%
CCOC(=O)NC(=O)CN1C(=O)NC(C)(c2ccccc2)C1=O (configuration not stated) -1.73%
